# Results from PubChem BioAssay.
# Active and inactive are the calls of the source.
# Experiments:
# [1] = system: PRMT1 (protein arginine N-methyltransferase 1); test: PRMT1 binders on small-molecule microarrays, primary screen, biochemical, small-molecule microarray, 635 nm fluorescence (AID 1088); details: small-molecule microarray binding, higher = more signal;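 also: binding of Prmt1 protein to compounds spotted on small-molecule microarray slides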
# [2] = yeast growth modulation, basal conditions, primary screen, YJM789 clinical isolate, OD600, 24 h (AID 1089);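 also: growth of clinical yeast isolate S. cerevisiae YJM 789 seeded 1000 cells per well; test concentration not given here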; details: S. cerevisiae YJM789 growth, higher = more signal, called active from +8 up or from −8 down
# [3] = fission yeast growth modulation, primary screen, strain 972, OD600, 24 h, no modulator (AID 1090);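 also: basal condition with compound alone and no growth modifier present; test concentration not given here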; details: S. pombe 972 growth, higher = more signal, called active from +8 up or from −8 down
# [4] = S. cerevisiae growth modulation with rapamycin, primary screen, strain BY4716, OD600, 96 h (AID 1091); details: higher = more signal, called active from +8 up or from −8 down; also: test concentration not given here
# [5] = molecular target: Torsin-1A-interacting protein 2 (Homo sapiens) (UniProt Q8NFQ8); test: LULL1 binders on small-molecule microarray, primary screen, cell lysate, human LULL1 lysate, 635/667 nm fluorescence (AID 1092); details: hLULL1 lysate binding, 635 nm fluorescence, higher = more signal;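 also: probe is lysate of COS7 cells overexpressing human LULL1; score merges per-feature 667 nm fluorescence with signal-to-noise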
# [6] = E. coli growth modulation, two-sided OD650, primary screen, E. coli filamentation project, strain DRC41, 24 h (AID 1093); details: OD650, 24 h, higher = more signal, called active from +8 up or from −8 down;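 also: MC1000 strain lacking acrAB efflux and sulA so SOS filamentation is blocked; test concentration not given here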
# [7] = small-molecule microarray binders of probe aLefty2, primary screen, biochemical, biotinylated probe, 635/667 nm fluorescence (AID 1094); details: higher = more signal;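 also: score merges spot fluorescence near 667 nm with spot signal-to-noise ratio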
# [8] = system: Noggin (protein binding on small-molecule microarray); test: Noggin binders on small-molecule microarray, primary screen, biochemical, 635/667 nm fluorescence (AID 1095); details: 635 nm fluorescence, higher = more signal;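 also: score merges 667 nm feature fluorescence with signal to noise over triplicate slides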
# [9] = molecular target: Neurogenic locus notch homolog protein 3 (Homo sapiens) (UniProt Q9UM47); test: NOTCH3 binders on small-molecule microarray, primary screen, biochemical, 635/667 nm fluorescence (AID 1096); details: NOTCH3 binding, 635 nm fluorescence, higher = more signal
# [10] = small-molecule microarray binders of probe aEGFR, primary screen, biochemical, biotinylated probe, 635/667 nm fluorescence (AID 1097); details: higher = more signal;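 also: probe is a biotinylated anti-EGFR antibody binding compounds printed on slides; score combines fluorescence near 667 nm and signal to noise of each spot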
# [11] = system: Plasmodium falciparum Sir2 (PF13_0152, Sir2A); test: pfSir2 binders on small-molecule microarrays, primary screen, biochemical, small-molecule microarray, 635 nm fluorescence (AID 1098); details: small-molecule microarray binding, fluorescence 635 nm; higher = more signal;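 also: score merges spot fluorescence intensity with its signal-to-noise ratio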
# [12] = small-molecule microarray binders of probe aDKK1, primary screen, biochemical, biotinylated probe, 635/667 nm fluorescence (AID 1099); details: higher = more signal;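 also: score merges 667nm spot fluorescence with signal to noise across triplicate slides; reference of the scale not given here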
# [13] = small-molecule microarray binders of probe aCHRDL2, primary screen, biochemical, biotinylated probe, 635/667 nm fluorescence (AID 1100); details: higher = more signal
# [14] = splicing luciferase reporter signal modulators, primary screen, spliceosome inhibition project, cell-based, HEK293, splice +/- reporter (AID 1101); details: luminescence, 24 h, higher = more signal, called active from +8 up or from −8 down;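 also: HEK293 cells carrying a splicing-competent luciferase reporter gene; test concentration not given here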
# [15] = molecular target: Fibroblast growth factor 10 (Homo sapiens) (UniProt O15520); test: FGF10 binders on small-molecule microarrays, primary screen, biochemical, small-molecule microarray, 635 nm fluorescence (AID 1102); details: FGF10 binding, fluorescence 635 nm, higher = more signal
# [16] = system: glycogen synthase kinase-3 (GSK3A per assay name; protocol says GSK3B); test: GSK3 binders on small-molecule microarrays, primary screen, biochemical, small-molecule microarray, 635 nm fluorescence, GSK3A (AID 1103); details: small-molecule microarray binding, fluorescence 635 nm; higher = more signal; also: the record names both GSK3A and GSK3B
# [17] = molecular target: Epidermal growth factor receptor (Homo sapiens) (UniProt P00533); test: EGFR binders on small-molecule microarrays, primary screen, biochemical, small-molecule microarray, 635 nm fluorescence (AID 1104); details: EGFR binding, higher = more signal;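 also: score merges 667 nm emission intensity with spot signal to noise over triplicate slides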
# [18] = molecular target: Follistatin-related protein 3 (Homo sapiens) (UniProt O95633); test: FSTL3 binders on small-molecule microarrays, primary screen, biochemical, small-molecule microarray, 635 nm fluorescence (AID 1105); details: FSTL3 binding, higher = more signal;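 also: score merges emission near 667 nm and signal to noise per printed spot across three slides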
# [19] = molecular target: Dickkopf-related protein 1 (Homo sapiens) (UniProt O94907); test: DKK1 binders on small-molecule microarrays, primary screen, biochemical, small-molecule microarray, 635 nm fluorescence scan (AID 1106); details: DKK1 binding, higher = more signal;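 also: score merges emission near 667 nm with signal to noise over three replicate slides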
# [20] = system: Inhibin beta A chain (activin A); test: INHBA (activin A) binders on microarrays, primary screen, biochemical, small-molecule microarray, 635 nm fluorescence scan (AID 1107); details: small-molecule microarray binding, higher = more signal;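 also: mouse activin A protein probed at 4.33 µg/mL on printed slides; score merges bound-protein fluorescence near 667 nm with spot signal-to-noise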
# Sequence of Fibroblast growth factor 10 (Homo sapiens) (O15520 whole entry, looked up): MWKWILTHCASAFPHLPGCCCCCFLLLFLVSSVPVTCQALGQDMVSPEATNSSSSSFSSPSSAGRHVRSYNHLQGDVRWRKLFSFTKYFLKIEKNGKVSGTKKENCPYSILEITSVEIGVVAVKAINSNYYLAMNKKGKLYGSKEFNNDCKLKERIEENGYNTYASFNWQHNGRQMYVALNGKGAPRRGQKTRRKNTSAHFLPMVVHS
# Sequence of Neurogenic locus notch homolog protein 3 (Homo sapiens) (Q9UM47 whole entry, looked up): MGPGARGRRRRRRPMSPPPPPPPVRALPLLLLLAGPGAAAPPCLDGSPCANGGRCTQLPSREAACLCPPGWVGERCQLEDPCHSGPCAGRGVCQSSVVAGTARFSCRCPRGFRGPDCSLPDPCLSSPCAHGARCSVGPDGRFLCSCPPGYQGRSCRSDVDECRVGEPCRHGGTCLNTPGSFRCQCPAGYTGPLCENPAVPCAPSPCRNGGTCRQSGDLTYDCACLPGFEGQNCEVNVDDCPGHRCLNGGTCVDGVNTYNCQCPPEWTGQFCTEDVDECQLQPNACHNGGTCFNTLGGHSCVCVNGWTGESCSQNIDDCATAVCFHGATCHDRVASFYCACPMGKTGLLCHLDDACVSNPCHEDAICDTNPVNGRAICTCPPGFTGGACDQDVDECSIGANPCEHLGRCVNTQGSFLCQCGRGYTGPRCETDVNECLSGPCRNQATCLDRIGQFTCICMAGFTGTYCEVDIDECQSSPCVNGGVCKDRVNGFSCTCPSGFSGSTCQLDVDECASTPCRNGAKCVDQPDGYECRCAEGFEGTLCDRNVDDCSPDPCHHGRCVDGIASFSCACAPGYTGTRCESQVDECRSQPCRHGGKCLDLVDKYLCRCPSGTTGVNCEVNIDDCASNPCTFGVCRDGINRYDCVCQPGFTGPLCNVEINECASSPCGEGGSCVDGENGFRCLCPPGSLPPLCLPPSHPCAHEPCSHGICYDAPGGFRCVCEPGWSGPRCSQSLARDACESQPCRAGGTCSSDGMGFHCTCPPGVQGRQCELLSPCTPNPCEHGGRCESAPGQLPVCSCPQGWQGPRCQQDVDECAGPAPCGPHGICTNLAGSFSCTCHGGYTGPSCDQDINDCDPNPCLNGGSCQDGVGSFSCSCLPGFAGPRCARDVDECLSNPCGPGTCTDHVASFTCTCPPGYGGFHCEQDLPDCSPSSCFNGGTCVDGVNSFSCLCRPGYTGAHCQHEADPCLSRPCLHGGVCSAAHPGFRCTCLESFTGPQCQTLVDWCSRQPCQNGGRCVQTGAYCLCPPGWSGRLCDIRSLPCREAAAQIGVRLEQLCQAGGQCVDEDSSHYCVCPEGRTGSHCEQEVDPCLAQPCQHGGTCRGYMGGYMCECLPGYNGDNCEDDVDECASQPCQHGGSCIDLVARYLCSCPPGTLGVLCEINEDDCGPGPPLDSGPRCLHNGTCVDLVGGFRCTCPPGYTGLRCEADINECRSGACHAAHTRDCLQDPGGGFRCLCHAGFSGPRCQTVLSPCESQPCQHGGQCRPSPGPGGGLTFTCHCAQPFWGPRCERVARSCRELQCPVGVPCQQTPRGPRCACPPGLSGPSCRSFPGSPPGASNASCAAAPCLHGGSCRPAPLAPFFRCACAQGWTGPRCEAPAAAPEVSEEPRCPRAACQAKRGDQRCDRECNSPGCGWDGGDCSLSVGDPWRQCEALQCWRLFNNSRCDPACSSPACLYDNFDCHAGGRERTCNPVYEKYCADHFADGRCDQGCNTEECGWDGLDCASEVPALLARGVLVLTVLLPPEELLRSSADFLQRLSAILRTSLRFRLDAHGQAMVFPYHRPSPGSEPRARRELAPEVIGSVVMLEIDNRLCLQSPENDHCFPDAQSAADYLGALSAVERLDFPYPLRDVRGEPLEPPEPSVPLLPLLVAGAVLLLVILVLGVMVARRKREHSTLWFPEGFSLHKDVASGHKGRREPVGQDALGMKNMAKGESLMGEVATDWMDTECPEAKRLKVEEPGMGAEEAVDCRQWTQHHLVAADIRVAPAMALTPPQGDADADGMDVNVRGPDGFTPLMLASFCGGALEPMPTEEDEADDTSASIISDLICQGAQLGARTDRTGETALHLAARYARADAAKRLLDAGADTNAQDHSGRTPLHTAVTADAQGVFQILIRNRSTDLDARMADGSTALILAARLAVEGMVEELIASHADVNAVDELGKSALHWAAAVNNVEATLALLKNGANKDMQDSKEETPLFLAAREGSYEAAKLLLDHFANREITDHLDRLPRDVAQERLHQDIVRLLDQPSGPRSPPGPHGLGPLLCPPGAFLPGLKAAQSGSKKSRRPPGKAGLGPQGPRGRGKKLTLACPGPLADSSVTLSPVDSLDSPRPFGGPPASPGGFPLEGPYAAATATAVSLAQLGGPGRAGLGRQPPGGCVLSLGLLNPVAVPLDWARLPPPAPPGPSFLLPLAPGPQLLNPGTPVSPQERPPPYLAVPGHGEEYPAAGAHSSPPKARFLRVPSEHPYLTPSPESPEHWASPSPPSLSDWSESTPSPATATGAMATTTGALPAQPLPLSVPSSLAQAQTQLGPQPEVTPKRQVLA
# Sequence of Epidermal growth factor receptor (Homo sapiens) (P00533 whole entry, looked up): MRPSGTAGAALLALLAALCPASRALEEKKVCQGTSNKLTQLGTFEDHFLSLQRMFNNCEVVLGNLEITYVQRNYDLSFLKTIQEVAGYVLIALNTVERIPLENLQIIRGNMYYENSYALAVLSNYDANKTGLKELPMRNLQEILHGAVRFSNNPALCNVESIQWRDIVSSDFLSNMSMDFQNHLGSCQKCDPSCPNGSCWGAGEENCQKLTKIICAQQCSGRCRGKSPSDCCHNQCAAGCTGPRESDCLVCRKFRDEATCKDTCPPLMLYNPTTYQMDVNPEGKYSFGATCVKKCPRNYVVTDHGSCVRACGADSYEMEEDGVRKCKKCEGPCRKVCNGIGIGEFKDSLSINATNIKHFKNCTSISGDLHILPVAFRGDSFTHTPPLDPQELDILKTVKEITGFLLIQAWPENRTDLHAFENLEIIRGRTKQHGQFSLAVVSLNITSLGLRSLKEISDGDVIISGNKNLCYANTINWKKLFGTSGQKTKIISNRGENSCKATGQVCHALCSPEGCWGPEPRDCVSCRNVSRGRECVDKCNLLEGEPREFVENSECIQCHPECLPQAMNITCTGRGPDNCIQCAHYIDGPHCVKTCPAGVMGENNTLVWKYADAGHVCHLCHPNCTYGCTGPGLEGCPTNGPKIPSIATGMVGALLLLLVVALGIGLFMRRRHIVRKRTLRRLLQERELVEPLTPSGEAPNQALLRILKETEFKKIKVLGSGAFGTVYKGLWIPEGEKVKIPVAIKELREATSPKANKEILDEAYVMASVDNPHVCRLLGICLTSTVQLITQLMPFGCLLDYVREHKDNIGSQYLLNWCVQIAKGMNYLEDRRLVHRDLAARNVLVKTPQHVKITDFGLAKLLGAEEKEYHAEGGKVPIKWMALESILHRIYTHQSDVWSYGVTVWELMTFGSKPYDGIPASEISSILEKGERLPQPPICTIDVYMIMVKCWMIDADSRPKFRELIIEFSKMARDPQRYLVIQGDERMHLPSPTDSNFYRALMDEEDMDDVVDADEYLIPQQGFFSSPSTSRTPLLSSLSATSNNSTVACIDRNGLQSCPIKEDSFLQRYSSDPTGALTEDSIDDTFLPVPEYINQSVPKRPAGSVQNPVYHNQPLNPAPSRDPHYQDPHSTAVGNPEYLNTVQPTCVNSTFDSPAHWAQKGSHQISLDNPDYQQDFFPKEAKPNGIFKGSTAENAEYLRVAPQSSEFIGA
# Sequence of Follistatin-related protein 3 (Homo sapiens) (O95633 whole entry, looked up): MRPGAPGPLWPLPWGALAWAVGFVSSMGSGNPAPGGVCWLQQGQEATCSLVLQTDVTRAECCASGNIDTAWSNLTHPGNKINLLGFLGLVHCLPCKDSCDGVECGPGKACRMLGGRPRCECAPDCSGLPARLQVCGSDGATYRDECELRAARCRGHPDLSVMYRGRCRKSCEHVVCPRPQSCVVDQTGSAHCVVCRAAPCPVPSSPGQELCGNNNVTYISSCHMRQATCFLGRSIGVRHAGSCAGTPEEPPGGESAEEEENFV
# Sequence of Torsin-1A-interacting protein 2 (Homo sapiens) (Q8NFQ8 whole entry, looked up): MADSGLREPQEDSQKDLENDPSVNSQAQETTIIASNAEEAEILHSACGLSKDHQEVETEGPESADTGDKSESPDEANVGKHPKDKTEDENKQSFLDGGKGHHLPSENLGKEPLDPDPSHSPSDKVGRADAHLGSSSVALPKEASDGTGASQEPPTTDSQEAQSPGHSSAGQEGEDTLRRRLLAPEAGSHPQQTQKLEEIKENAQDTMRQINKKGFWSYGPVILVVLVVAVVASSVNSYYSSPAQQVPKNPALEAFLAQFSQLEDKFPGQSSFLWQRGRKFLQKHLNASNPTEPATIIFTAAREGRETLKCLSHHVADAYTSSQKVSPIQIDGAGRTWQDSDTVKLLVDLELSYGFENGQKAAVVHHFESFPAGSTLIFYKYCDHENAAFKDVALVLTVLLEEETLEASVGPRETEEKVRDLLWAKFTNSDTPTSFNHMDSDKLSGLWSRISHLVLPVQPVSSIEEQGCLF
# Sequence of Dickkopf-related protein 1 (Homo sapiens) (O94907 whole entry, looked up): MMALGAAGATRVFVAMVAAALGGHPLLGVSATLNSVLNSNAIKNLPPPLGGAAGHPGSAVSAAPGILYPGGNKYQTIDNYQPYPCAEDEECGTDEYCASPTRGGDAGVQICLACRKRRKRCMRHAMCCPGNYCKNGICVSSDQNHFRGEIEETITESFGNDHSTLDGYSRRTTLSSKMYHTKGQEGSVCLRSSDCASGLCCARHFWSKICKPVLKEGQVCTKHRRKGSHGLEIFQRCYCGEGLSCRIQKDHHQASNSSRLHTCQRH
Structure (SMILES),composite z-score [1],z-score [2],z-score [3],z-score [4],composite z-score [5],z-score [6],composite z-score [7],composite z-score [8],composite z-score [9],composite z-score [10],composite z-score [11],composite z-score [12],composite z-score [13],z-score [14],composite z-score [15],composite z-score [16],composite z-score [17],composite z-score [18],composite z-score [19],composite z-score [20]
CCOC(=O)C1=CC[C@@H](c2ccc(OC)cc2)N(S(=O)(=O)c2ccc(C)cc2)[C@H]1CC,1.56,-1.48 (inactive),0.971 (inactive),0.879 (inactive),3.05,0.66 (inactive),0.0319,0.0635,1.08,-0.0157,0.469,0.607,0.88,-1.27 (inactive),0.996,0.811,0.233,1.1,0.106,0.372
C=CC[C@@]1(C(=O)OC)N=C(c2ccc(OCCCO)cc2)O[C@@H]1c1ccccc1N=[N+]=[N-],1.54,-0.777 (inactive),-0.713 (inactive),1.35 (inactive),3.05,0.643 (inactive),0.346,1.14,1.07,0.118,1.5,0.6,1,-1.61 (inactive),1.32,1.32,1.38,1.22,0.685,0.767
CCOC(=O)C1=CC[C@@H](c2ccc(OC)cc2)N(S(=O)(=O)c2ccc(C)cc2)[C@H]1c1ccc(C)cc1,0.966,0.106 (inactive),0.529 (inactive),0.53 (inactive),2.84,-0.747 (inactive),0.194,0.191,1.09,0.0656,0.71,0.528,0.836,-0.0291 (inactive),0.642,1.07,-0.0102,0.887,-0.346,0.588
Cc1ccc(F)cc1S(=O)(=O)N[C@H]1CCN(Cc2ccc(OC(C)C)cc2)C1,1.48,-1.09 (inactive),-13.1 (active),-1.03 (inactive),1.17,-2.66 (inactive),-0.218,1.41,0.0527,-0.18,1.23,-0.322,-0.747,-0.24 (inactive),0.44,0.0619,-0.437,0.195,0.577,-0.22
O=C1C[C@@](C(=O)NC2CC2)(c2ccc([N+](=O)[O-])cc2)[C@@H](c2ccc(CO)cc2)N1C1CCCCC1,1.52,-1.19 (inactive),-2.19 (inactive),-2.54 (inactive),3.12,0.778 (inactive),-0.0139,1.74,1.07,-0.0828,1.68,0.0035,0.49,-0.975 (inactive),1.5,0.808,0.359,1.32,0.517,0.357
CO[C@H]1O[C@H](CO)[C@@H](OC(=O)Nc2ccc3c(c2)OCO3)[C@H](OC(=O)Nc2ccccc2-c2ccccc2)[C@H]1OC(=O)Nc1ccccc1-c1ccccc1,1.54,2.5 (inactive),2.11 (inactive),2.28 (inactive),3.35,0.566 (inactive),0.0164,0.546,0.624,0.29,0.977,0.446,0.591,0.617 (inactive),1.03,1.31,-0.294,0.398,-0.0521,0.411
C=C(COC)/C(=C/C[C@H](OC(C)=O)c1ccccc1OCCO)c1cc(C(=O)OC)ccc1OC,1.48,0.909 (inactive),-0.662 (inactive),-0.16 (inactive),1.76,0.952 (inactive),-0.0928,0.485,0.372,-0.0815,0.989,-0.103,-0.0952,-0.907 (inactive),1.05,0.196,-0.607,0.186,0.189,0.289
C=CCOC(=O)[C@@H]1[C@H]2C(=O)O[C@H](c3ccccc3)[C@H](c3ccccc3)N2[C@H](c2ccc(OCCOC(=O)[C@H]3C[C@H]4C(=O)N5CCC[C@H]5C(=O)N4[C@H]3c3cccc(OCCO)c3)cc2)[C@@]12C(=O)Nc1ccc(I)cc12,1.53,1.3 (inactive),2.38 (inactive),4.79 (inactive),1.6,-0.333 (inactive),-0.0125,1.52,1.11,0.0238,1.56,-0.0777,0.0879,0.388 (inactive),1.05,1.24,1.08,1.42,1.06,-0.0842
O=C1C2C=CC(C(O)C3CCCCC3)N(n3cnnc3)C2C(=O)N1Cc1ccccc1 (stereo not given),1.51,-0.509 (inactive),0.266 (inactive),-0.98 (inactive),3.15,0.596 (inactive),0.145,0.915,1.06,0.0201,0.815,0.224,0.623,-1.3 (inactive),1.16,1.1,0.0887,1.21,-0.0435,1.13
C=C(CCCC)C(=O)CC[C@H](OC(=O)c1ccccc1-c1ccccc1C(=O)O)c1ccc(OCCO)cc1,0.636,-0.338 (inactive),-1.48 (inactive),-1.88 (inactive),1.65,0.836 (inactive),-0.0563,1.43,0.171,-0.0197,1.25,-0.253,-0.403,1.02 (inactive),0.569,0.107,0.12,0.0258,0.248,1.09
